# This is a sample that favours compounds with a hit; in the whole collection about 3.6% have one here.
# mHTT CaM bind – inhibitors of human mutant huntingtin-calmodulin interaction. AID 1671202. inhibition, % at 15 µM. AlphaScreen His-mHTT/GST-CaM binding, luminescence. P42858. actives 3.6% (n = 190,000);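 further: 0% = both proteins with DMSO and 100% = one protein alone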
# Pf apPOL inh – Pf-apPOL DNA polymerase inhibition; Recombinant Pf-apPOL, molecular beacon fluorescence, 1.5 h; actives 0.25% (n = 210,000); AID 1794808; inhibition, % at 10 µM
# Starred values were filed as active, the others as inactive; . = no result shown. No stated cut-off is given here; in the data, active means inhibition above about 50%; inactive means the rest.
SMILES,mHTT CaM bind,Pf apPOL inh
COc1ccc(/C=C2\C=C(c3ccccc3)N(c3cccnc3)C2=O)cc1Br,53*,-3
COc1ccc(NC(=O)c2ccc(-c3cncnc3)nc2)cc1,-1,0
CCc1c(O)nc2ccccn2c1=O,-8,73*
c1ccc(-c2n[nH]c(C3CCCN3Cc3ccccn3)n2)cc1 (stereo not drawn),100*,-30
COc1ccc(C(=O)N2CCn3cnnc3C2)cc1F,-7,-2
COCCc1noc(COC2CCCN(Cc3cnn(C)c3C)C2)n1 (stereo not drawn),-8,-5
Cc1cccc(NC(=O)C(=O)NCC2(O)CCCC2)c1C,-24,1
COc1ccc(Br)cc1/C=C1\N=C(c2ccc(Cl)c([N+](=O)[O-])c2)OC1=O,-6,4
CCc1ccc(OCC(=O)Nc2ccc(S(=O)(=O)N3CCCC3)cc2)cc1,4,-1
CC1=NN(c2cc(Cl)cc(Cl)c2)C(=O)/C1=C/c1cccn1-c1ccc(S(N)(=O)=O)cc1,52*,-4
NC(=O)CSc1nnc(CCc2nc3ccccc3s2)o1,-10,-13
O=C1C(=O)N(Cc2ccc(Cl)c(Cl)c2)c2ccc([N+](=O)[O-])cc21,91*,2
CCN(CC)C(=O)CC[C@H]1CC[C@]2(CCCN(Cc3cccs3)C2)O1,-4,-5
Cc1cccc(OCC(=O)N2CCc3c(c(C(=O)NCc4ccc(F)cc4)nn3C)C2)c1,55*,-8
CC(=O)Oc1ccc2c(c1)OC(=Cc1ccc(Cl)cc1Cl)C2=O,14,-3
CCc1cccc(NC(=O)c2cc3c(=O)n(CC)ccc3n2C)c1,4,-3
CC1(C(=O)NCc2ccc(F)cc2)CCCN(C(=O)c2ccccc2)C1 (stereo not drawn),-3,6
Cc1ccsc1C(=O)N1CCCC1c1c(C)noc1C (stereo not drawn),6,2
COc1cc(C2CC(=O)c3cnc(NC(=O)c4ccccc4)nc3C2)cc(OC)c1OC (stereo not drawn),-4,-2
C=CCN(c1ccccc1)S(=O)(=O)c1ccc2[nH]cc(C(=O)N3CCCC3)c(=O)c2c1,20,0
O=C(O)c1ccccc1N=Cc1nc(-c2ccccc2F)oc1O,9,96*
CCCCOc1cc(C)cc2oc(=O)cc(-c3ccccc3)c12,-4,-5
O=C(Cn1cnc([N+](=O)[O-])n1)Nc1cc(Oc2cccc(Cl)c2)cc([N+](=O)[O-])c1,62*,3
Cn1c(C(=O)N2CCN(c3ccc(F)cc3)CC2)cc2c1CCN(Cc1ccccc1)C2,85*,3
O=[N+]([O-])c1cc(S(=O)(=O)Nc2ccc3oc4c(c3c2)CCCC4)ccc1Cl,75*,-9
SMILES,mHTT CaM bind,Pf apPOL inh
O=[N+]([O-])c1cc(Cl)c2cccnc2c1O,100*,-1
O=C(c1cccc(Cl)c1)N1CCC(CCOc2cccnc2)CC1,4,-5
C[C@H]1COc2cccc(N3CCN(Cc4ccccc4F)CC3)c2S(=O)(=O)N1,-14,-4
O=C(O)c1cccc(Nc2nc(-c3ccccc3)cs2)c1,16,1
Cc1cc(C)cc(C(=O)N2CCCC(C(=O)NCc3ccccc3C)C2)c1 (stereo not drawn),10,8
O=C(Nc1ccc(Cl)c(Cl)c1)C(=O)NC1CCCCCC1,-2,-9
COc1cc(C=C2Oc3cc(OCC(=O)OC(C)C)cc(C)c3C2=O)cc(OC)c1OC,-1,-5
COc1ccc(C=C(C#N)C(=O)O)cc1OC,.,-4
O=C(NCc1ccco1)c1cccc(C2CCCN(C(=O)c3ccccc3)C2)c1 (stereo not drawn),9,-2
Cc1cc(C)cc(N=Cc2cc([N+](=O)[O-])ccc2O)c1,2,0
c1ccc(C2Nc3ccccc3C3OCCC23)cc1 (stereo not drawn),-1,0
Cc1ccccc1C1C(C#N)=C(N)OC2=C1C(=O)CC(C)(C)C2 (stereo not drawn),-2,1
CC(C)(Oc1ccc(Cl)cc1)C(=O)NCCSc1c[nH]c2ccccc12,99*,3
COc1ccc(CCC(=O)N2CCC(c3nc4cccnc4n3C)C2)cc1 (stereo not drawn),2,-3
O=C(Cn1nc(N2CCCCCC2)c2ccccc2c1=O)Nc1ccc(F)c(F)c1,22,-2
O=C(Nc1c2c(nn1-c1ccccc1)CSC2)C1CC1,22,-4
CCNC(=O)C1CC(c2ccc(F)c(C)c2)CN(C(=O)c2ccccc2)C1 (stereo not drawn),93*,-4
O=C1/C(=C\c2ccc(O)cc2)C(N2CCOCC2)=NN1c1ccc([N+](=O)[O-])cc1,84*,4
COc1ccc(Cl)cc1NC(=O)C(=O)NCc1cccnc1,3,-8
